This note sets out measurements from PubChem BioAssay.

Calls of active or inactive are those of the source.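 The calls were made as follows, unless noted: active = inhibition above 50%; inactive = the rest.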

A short description of one assay: antimalarial activity against Dd2 strain (AID 2302;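 active = growth inhibition above 50% at the single 2 µM test dose, taken to imply half-maximal potency below 2 µM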;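 also: 0% = DMSO untreated growth and 100% = chloroquine plus artemisinin killed control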). The settings on record: P. falciparum Dd2 in RBCs, LDH growth readout, 72 h; at 2 µM; active compounds read high.
Turning to `COc1ccc(-c2ccc(NC(=O)c3ccc(C#N)cc3)cc2)cc1CN(C)CCN(C)C`, the growth inhibition is 58% (active).
On the same count and under the same terms, the same measure for `COc1cccc(-c2ccc3c(-c4ccc(F)cc4)cnc(N)c3c2)c1`: 70% (active); for `COc1ccc(CNC(=O)NC2CCN(c3ccnc(Nc4ccc(F)cc4)n3)CC2)cc1`: 4% (inactive); for `O=C(NCCc1ccccc1)N(Cc1ccc(-c2cccc(CN3CCNCC3)c2)cc1)C1CCN(Cc2ccccc2)CC1`: 29% (inactive).

The nature of another assay: HepG2 cytotoxicity, primary screen, cytotoxicity control for P. falciparum antimalarial project, cell-based, ATP luminescence (AID 2303).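 Also: 0% = DMSO wells and 100% = digitonin-killed cells.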 The settings on record: HepG2 viability, 24-48 h, at 10 µM, active compounds read high.
What is called inhibition is the relative decrease from the control value, in per cent. Turning to `CC(C)CCN=C(N)c1ccc(OCCCCCOc2ccc(C(N)=NCCC(C)C)cc2)cc1`, the inhibition was 5% (inactive).
The same measure, in the same setting: the same measure for `COc1ccc2nccc([C@@H](O)CN3CCC(NCc4cn5cc(F)ccc5n4)CC3)c2c1`: 19% (inactive); for `CS(=O)(=O)c1ccc(CCNCc2ccc(-c3ccc(CN(C(=O)C4CC(=O)c5ccccc54)C4CCN(Cc5ccccc5)CC4)cc3)nc2)cc1` (centres undefined): 9% (inactive); for `Cc1[nH]c(C)c(-c2ccc(C(=O)c3ccc(Cl)cc3)cc2)c(=O)c1Br`: 10% (inactive).
Same read-out and setting: the same measure for `CCCNCc1ccc(-c2ccc(CN(CCOC)C(=O)c3ccccc3)cc2)nc1`: 16% (inactive).
The same measure, in the same setting: the result for `CC(C)C(NC(=O)Cc1cccc2ccccc12)C(=O)Nc1cccc(C#N)c1` (centres undefined) reads -3% (inactive).
`COc1ccccc1CCNc1nc(C)cc(N[C@@H](CC(C)C)C(=O)Nc2ccccc2)n1`: the inhibition is 16% (inactive).
As for `CCC1(CC)CN(c2ccccc2)c2ccc(O)cc2S(=O)(=O)C1CC(C)C` (centres undefined), the inhibition is -7% (inactive).
The same measure, in the same setting: the same measure for `O=C(Nc1cc(C(F)(F)F)ccc1Cl)c1ccc(Cn2cc(Br)cn2)cc1`: 24% (inactive); for `COc1cccc(NC(=O)Nc2ccc(-c3oc(C(=O)NCC(c4ccccc4)N(C)C)cc3-c3ccncc3)cc2)c1` (centres undefined): 6% (inactive); for `CC(Cc1ccc(NC(=O)c2ccc(CNCc3ccccc3)cc2)cc1)N(CCc1cccc(Cl)c1)C(=O)OC(C)(C)C` (centres undefined): 16% (inactive).
The same measure, in the same setting: the result for `NC(=NCCc1ccc(Cl)c(Cl)c1)c1ccc2ccccc2c1` reads 60% (active); that for `O=C(NC1CCCc2ccccc21)C1CCCN(C(=O)c2ccc(O)c(-c3ccc(Cl)c(Cl)c3)c2)C1` (centres undefined), -3% (inactive); that for `CC(C)CNC(=O)c1cncc(-c2ccc(CNCCCc3ccccc3)cc2)c1`, 28% (inactive).
On the same count and under the same terms, the same measure for `O=C(/C=C/c1ccc(Cl)c(Cl)c1)NCCCCCN1CCC(NC(=S)Nc2ccc(F)cc2F)CC1`: 20% (inactive); for `CN(C)C(C)(C)CN(Cc1ccc(-c2ccc(C(F)(F)F)cc2)cc1)C(=O)Cn1c(CCc2cccc(F)c2F)nc(=O)c2ccccc21`: 64% (active); for `CCc1cccc2c(C#N)cn(CC(=O)Nc3ccc(OC)cc3)c12`: -13% (inactive).
In the case of `COc1ccc2c(CCNc3nc(SC)ncc3C(=O)NCCc3ccc(F)cc3)c[nH]c2c1`, the inhibition was 3% (inactive).
The same measure, in the same setting: the result for `COc1ccc(C(=O)[C@H]2C[C@@H]2CN(C)CCC(O)c2ccc(Cl)c(Cl)c2)cc1` (some centres undefined) reads 24% (inactive); that for `Cc1nc(N)nc(N)c1-c1ccc(Br)cc1`, 46% (inactive); that for `COc1cc(Cc2cnc(N)nc2N)ccc1OCC(=O)Nc1ccc(C)cc1`, 10% (inactive).
Turning to `O=C(/C=C/c1ccc(C(F)(F)F)cc1)NCCCCCN1CCN(C(=O)Nc2ccc(F)c(Cl)c2)CC1`, the inhibition was 35% (inactive).
In the case of `O=C(NCc1cccc(OC(F)(F)F)c1)c1cnc2c(c1)nc(-c1cnc(-c3ccccc3)[nH]1)n2CCc1cnc[nH]1`, the inhibition is 0% (inactive).
The same measure, in the same setting: the same measure for `Cc1cccc2[nH]c(-c3ccc(-c4ccc(CN5CCN(CCN6CCOCC6)CC5)cc4)cc3)nc12`: 49% (inactive).
For the compound `Cc1nc(NCCCn2ccnc2)cc(-c2cncc(-c3ccc(OC(F)(F)F)cc3)c2)n1`, the inhibition was 2% (inactive).
For the compound `Oc1ccc2[nH]cc(C3CCN(CCC(c4ccccc4)c4ccccc4)CC3)c2c1`, the inhibition was 27% (inactive).
On the same count and under the same terms, the result for `COc1ccc2nccc(N3CCC(NCCNCc4ccc5c(n4)NC(=O)CS5)C3)c2n1` (centres undefined) reads -4% (inactive).
For the compound `COc1cc(C)nc2ccc(NC(=O)c3ccc(C(=O)Nc4ccc5nc(C)cc(OC)c5c4)cc3)cc12`, the inhibition was 27% (inactive).
Still for that read-out and setting: the result for `Cn1nc(-c2cccc(CN[C@@H]3CCc4ccc(O)cc43)c2)c2cnc(NC3CCCC3)nc21` reads 6% (inactive).
Same read-out and setting: the result for `Oc1ccc(CCNc2nc(NCCCOc3ccccc3-c3cccnc3)nc(N3CCNCC3)n2)cc1` reads 10% (inactive); that for `CC(C)N1CCN(C(CN2CCN(CCCOc3cccc4ccccc34)CC2)c2ccc(F)cc2)CC1` (centres undefined), 54% (active).
With `O=C(Nc1cccc([N+](=O)[O-])c1)Nc1ccc(Cl)c(C(F)(F)F)c1`, the inhibition was 15% (inactive).
Same read-out and setting: the result for `NC1CCN(c2nc(NCCCc3ccc(O)cc3)nc(NCc3ccccc3-c3ccc(C(F)(F)F)cc3)n2)CC1` reads 15% (inactive).
Still for that read-out and setting: the same measure for `CCc1ccc(-c2nc3cc(NC(=O)c4cc([N+](=O)[O-])cc([N+](=O)[O-])c4)ccc3o2)cc1`: 12% (inactive).
For `FC(F)(F)c1ccc2nc(-c3ccc(-c4ccc(CNCc5cnn(-c6ccccc6)n5)cc4)cc3)[nH]c2c1`, the inhibition was 35% (inactive).
Same read-out and setting: the result for `Cc1ccc(C(=O)Nc2ccc(Nc3ccnc4cc(-c5ccccn5)ccc34)cc2O)cc1` reads 100% (active); that for `COc1ccc(-c2ccc(NC(=O)c3ccc(C#N)cc3)cc2)cc1CN(C)CCN(C)C`, 28% (inactive).
On the same count and under the same terms, the result for `COc1cccc(-c2ccc3c(-c4ccc(F)cc4)cnc(N)c3c2)c1` reads 27% (inactive).
Still for that read-out and setting: the same measure for `COc1ccc(CNC(=O)NC2CCN(c3ccnc(Nc4ccc(F)cc4)n3)CC2)cc1`: 16% (inactive).
On to `O=C(NCCc1ccccc1)N(Cc1ccc(-c2cccc(CN3CCNCC3)c2)cc1)C1CCN(Cc2ccccc2)CC1`, for which the inhibition is 27% (inactive).
